Hit rate of the full screen: of about 5,500 compounds, about 2,000 (36%) were called active. About 18% were inconclusive and are not listed. Cut-off read from the data, not from the text of the source: active = normalized growth mostly below about 0.91 (no sharp cut-off); inconclusive = no clear call, values can overlap the other calls; inactive = mostly above about 0.92. The list shows a part of the results.
Assay: chemical genetic growth profiling, strain panel (AID 1159580);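 note: tested at 20 µM; growth read once vehicle control cultures reached saturation at 30 °C; 1 = growth at the plate median or of vehicle wells; lower values mean less growth of the strain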
Conditions: growth OD

Measured: normalized growth

NC(=O)N1c2ccccc2CC(=O)c2ccccc21
inactive: S. cerevisiae deletion strains, locus YKL009W, strain mrt4, hits give low values 1.01 | S. cerevisiae deletion strains, locus YKL068W, hits give low values 0.994 | S. cerevisiae deletion strains, locus YKL085W, strain MDH1 (second series), hits give low values 1.02 | S. cerevisiae deletion strains, locus YKL085W, strain MDH1, hits give low values 1.02 | S. cerevisiae deletion strains, locus YKL160W, strain elf1, hits give low values 1.05 | S. cerevisiae deletion strains, locus YKL190W, strain CNB1, hits give low values 1 | S. cerevisiae deletion strains, locus YKR001C, strain vps1, hits give low values 0.969 | S. cerevisiae deletion strains, locus YKR026C, strain gcn3, hits give low values 0.972 | S. cerevisiae deletion strains, locus YKR091W, strain srl3, hits give low values 0.989 | S. cerevisiae deletion strains, locus YLL001W, strain dnm1, hits give low values 0.969 | S. cerevisiae deletion strains, locus YLL026W, hits give low values 0.988 | S. cerevisiae deletion strains, locus YLL041C, strain sdh2, hits give low values 0.982 | S. cerevisiae deletion strains, locus YLR027C, strain aat2, hits give low values 0.999 | S. cerevisiae deletion strains, locus YLR039C, strain RIC1, hits give low values 0.972 | S. cerevisiae deletion strains, locus YLR058C, strain SHM2, hits give low values 0.988 | S. cerevisiae deletion strains, locus YLR102C, strain apc9, hits give low values 0.979 | S. cerevisiae deletion strains, locus YLR113W, strain HOG1, hits give low values 0.96 | S. cerevisiae deletion strains, locus YLR221C, strain rsa3, hits give low values 0.962 | S. cerevisiae deletion strains, locus YLR258W, strain gsy2, hits give low values 1.01 | S. cerevisiae deletion strains, locus YLR262C, strain YPT6 (second series), hits give low values 1.01 | S. cerevisiae deletion strains, locus YLR262C, strain YPT6, hits give low values 1.01 | S. cerevisiae deletion strains, locus YLR268W, strain sec22, hits give low values 1 | S. cerevisiae deletion strains, locus YLR320W, strain mms22, hits give low values 0.945 | S. cerevisiae deletion strains, locus YLR330W, strain CHS5, hits give low values 0.989 | S. cerevisiae deletion strains, locus YLR342W, strain FKS1 (second series), hits give low values 0.949 | S. cerevisiae deletion strains, locus YLR342W, strain FKS1, hits give low values 0.998 | S. cerevisiae deletion strains, locus YLR357W, strain rsc2, hits give low values 0.993 | S. cerevisiae deletion strains, locus YLR370C, strain arc18, hits give low values 1 | S. cerevisiae deletion strains, locus YLR371W, strain rom2, hits give low values 0.969 | S. cerevisiae deletion strains, locus YLR384C, strain iki3, hits give low values 0.983 | S. cerevisiae deletion strains, locus YLR418C, strain cdc73, hits give low values 1.01 | S. cerevisiae deletion strains, locus YML016C, strain PPZ1, hits give low values 0.985 | S. cerevisiae deletion strains, locus YML032C, strain rad52, hits give low values 0.96 | S. cerevisiae deletion strains, locus YML120C, strain ndi1, hits give low values 0.949 | S. cerevisiae deletion strains, locus YML124C, strain tub3, hits give low values 0.979 | S. cerevisiae deletion strains, locus YMR058W, strain fet3, hits give low values 0.978 | S. cerevisiae deletion strains, locus YMR078C, strain ctf18, hits give low values 0.973 | S. cerevisiae deletion strains, locus YMR125W, strain sto1, hits give low values 0.971 | S. cerevisiae deletion strains, locus YMR129W, hits give low values 0.992 | S. cerevisiae deletion strains, locus YMR205C, strain PFK2, hits give low values 0.96 | S. cerevisiae deletion strains, locus YMR223W, strain ubp8, hits give low values 0.962 | S. cerevisiae deletion strains, locus YMR231W, strain pep5, hits give low values 0.971 | S. cerevisiae deletion strains, locus YMR263W, strain SAP30, hits give low values 1.02 | S. cerevisiae deletion strains, locus YMR307W, strain GAS1, hits give low values 0.881 | S. cerevisiae deletion strains, locus YNL067W, strain RPL9B, hits give low values 1.02 | S. cerevisiae deletion strains, locus YNL071W, strain lat1, hits give low values 0.979 | S. cerevisiae deletion strains, locus YNL128W, strain TEP1, hits give low values 1.01 | S. cerevisiae deletion strains, locus YNL153C, strain GIM3, hits give low values 1.02 | S. cerevisiae deletion strains, locus YNL183C, strain NPR1, hits give low values 0.943 | S. cerevisiae deletion strains, locus YNL209W, strain ssb2, hits give low values 0.988 | S. cerevisiae deletion strains, locus YNL233W, strain BNI4, hits give low values 1 | S. cerevisiae deletion strains, locus YNL248C, strain rpa49, hits give low values 0.997 | S. cerevisiae deletion strains, locus YNL250W, strain rad50, hits give low values 0.99 | S. cerevisiae deletion strains, locus YNL271C, strain bni1, hits give low values 0.974 | S. cerevisiae deletion strains, locus YNL298W, strain CLA4, hits give low values 0.974 | S. cerevisiae deletion strains, locus YNL307C, strain MCK1, hits give low values 0.96 | S. cerevisiae deletion strains, locus YNL322C, strain KRE1 (second series), hits give low values 0.986 | S. cerevisiae deletion strains, locus YNL322C, strain KRE1, hits give low values 0.998 | S. cerevisiae deletion strains, locus YNR049C, strain mso1, hits give low values 0.991 | S. cerevisiae deletion strains, locus YNR052C, strain pop2, hits give low values 0.962 | S. cerevisiae deletion strains, locus YOL006C, strain TOP1, hits give low values 1.03 | S. cerevisiae deletion strains, locus YOL012C, strain htz1 0.873 | S. cerevisiae deletion strains, locus YOL147C, strain pex11, hits give low values 0.991 | S. cerevisiae deletion strains, locus YOR001W, strain rrp6, hits give low values 0.949 | S. cerevisiae deletion strains, locus YOR061W, strain CKA2, hits give low values 0.994 | S. cerevisiae deletion strains, locus YOR069W, strain VPS5, hits give low values 0.975 | S. cerevisiae deletion strains, locus YOR070C, strain gyp1, hits give low values 1 | S. cerevisiae deletion strains, locus YOR080W, strain dia2, hits give low values 1 | S. cerevisiae deletion strains, locus YOR083W, strain WHI5, hits give low values 0.99 | S. cerevisiae deletion strains, locus YOR106W, strain vam3, hits give low values 1.03 | S. cerevisiae deletion strains, locus YOR136W, strain idh2, hits give low values 0.98 | S. cerevisiae deletion strains, locus YOR144C, strain elg1, hits give low values 0.986 | S. cerevisiae deletion strains, locus YOR184W, strain ser1, hits give low values 0.951 | S. cerevisiae deletion strains, locus YOR231W, strain MKK1, hits give low values 0.999 | S. cerevisiae deletion strains, locus YOR265W, strain rbl2, hits give low values 0.996 | S. cerevisiae deletion strains, locus YOR270C, strain vph1, hits give low values 0.929 | S. cerevisiae deletion strains, locus YOR290C, strain snf2, hits give low values 1.02 | S. cerevisiae deletion strains, locus YOR316C, strain cot1, hits give low values 0.983 | S. cerevisiae deletion strains, locus YPL051W, strain arl3, hits give low values 1.04 | S. cerevisiae deletion strains, locus YPL055C, strain LGE1, hits give low values 1.03 | S. cerevisiae deletion strains, locus YPL078C, strain atp4, hits give low values 1.01 | S. cerevisiae deletion strains, locus YPL106C, strain sse1, hits give low values 1.01 | S. cerevisiae deletion strains, locus YPL240C, strain hsp82, hits give low values 0.986 | S. cerevisiae deletion strains, locus YPL241C, strain CIN2, hits give low values 0.996 | S. cerevisiae deletion strains, locus YPL256C, strain CLN2, hits give low values 0.992 | S. cerevisiae deletion strains, locus YPR119W, strain clb2, hits give low values 0.997 | S. cerevisiae deletion strains, locus YPR141C, strain kar3, hits give low values 0.987 | S. cerevisiae deletion strains, locus YPR163C, strain tif3, hits give low values 0.983 | S. cerevisiae deletion strains, locus YPR167C, strain met16, hits give low values 0.979 | S. cerevisiae deletion strains, strain wtn01, hits give low values 0.999 | S. cerevisiae strains, strain wild type, hits give low values 0.989
